This note sets out measurements from PubChem BioAssay AID504332 (National Center for Advancing Translational Sciences (NCATS), 2011).

In all, about 350,000 compounds went through this assay and about 31,000 (8.9%) were called active. About 15% were inconclusive and are not listed. What follows is part of a selection rich in actives, with near analogues and random picks from the rest. Unmarked numbers belong to inactive results. Calls follow the shape of the dose curve; as a rule, active = well fitted inhibition curve with a large enough effect; inconclusive = small, poorly fitted or top-dose-only effect; inactive = no such curve, though single readings can be large or run the other way.
% is scaled to controls: 0 for no effect and ±100 for the full control effect; potency is read from the fitted curve at half-maximal effect.

Sequence of Histone-lysine N-methyltransferase EHMT2 (Homo sapiens) (Q96KQ7 913-1193 limits assumed): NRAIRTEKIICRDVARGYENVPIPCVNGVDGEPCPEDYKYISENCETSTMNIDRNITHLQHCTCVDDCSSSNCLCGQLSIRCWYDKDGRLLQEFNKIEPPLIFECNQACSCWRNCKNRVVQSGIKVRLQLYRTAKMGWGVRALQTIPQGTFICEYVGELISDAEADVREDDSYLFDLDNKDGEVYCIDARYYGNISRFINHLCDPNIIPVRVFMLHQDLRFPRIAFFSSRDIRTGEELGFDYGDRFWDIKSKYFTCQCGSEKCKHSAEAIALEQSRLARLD

The assay addresses Histone-lysine N-methyltransferase EHMT2 (Homo sapiens) (UniProt Q96KQ7). As to the kind of experiment: qHTS Assay for Inhibitors of Histone Lysine Methyltransferase G9a. Also: nearly all actives have a fitted effect of over 75% in size. The following applies: G9a H3K9 monomethylation, AlphaScreen, 2 h; series mostly up to 59 µM; activity, negative = inhibition: at the top concentration. The method, boiled down: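 Step 1: enzyme (final 20 nM) with compound, 15 min RT. Step 2: substrate peptide 500 nM and SAM 20 uM, 2 h RT. Step 3: anti-H3K9me1 antibody and AlphaScreen beads, 10 min, then plate read.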
`CCN(CC)c1ccc(/C=N/NC(=O)CNC(=O)c2cccnc2)cc1`: the activity, negative = inhibition is -26.8% [at 102 µM].
Take `COc1ccc(OCc2nnc3n2N=C(c2ccccc2)C(CC(=O)O)S3)cc1` (stereo not drawn): the Potency is 1.58 µM (active).
On to `O=C(N/N=C/c1cc(Cl)cc([N+](=O)[O-])c1O)C(O)(c1ccccc1)c1ccccc1`, for which the Potency is 28.2 µM (active).
As for `CN(C)S(=O)(=O)c1cccc(NC(=S)N/N=C/C(=O)c2ccccc2)c1`, the “activity, negative = inhibition” value was 75.6%.
On the same count and under the same terms, as for `O=C(c1ccc(F)cc1)N1CCC(C(=O)N2CCN(S(=O)(=O)c3ccccc3Br)CC2)CC1`, the figure is 4.58% [at 102 µM]; as for `N#CC1=C(N)Oc2n[nH]c(CSc3ccccc3)c2C12C(=O)Nc1ccccc12` (stereo not drawn), -4.68%.
Turning to `CC(=O)c1ccc(Oc2cc(C)nc(-n3nc(C)cc3C)n2)cc1`, the “activity, negative = inhibition” value was -3.88%.
Regarding `c1coc(-c2nc3nc4ccccc4n3nc2-c2ccco2)c1`, the Potency is 10 µM (active).
Take `O=C(Nc1cccnc1Cl)c1cc(-c2ccccc2O)on1`: the activity, negative = inhibition is 11.2% [at 102 µM].
On the same count and under the same terms, then `O=C(Nc1nc2cc3c(cc2s1)OCCO3)c1cccc(S(=O)(=O)N2CCOCC2)c1`, with 41.1% [at 102 µM]; and `CC(C)c1ccc(S(=O)(=O)N2CCN(C(=O)CN3C(=O)NC(C)(c4ccccc4)C3=O)CC2)cc1` (stereo not drawn), with 0.311% [at 102 µM].
Turning to `Cc1cc(OCCCN2CCN(Cc3ccccc3)CC2)ccc1[N+](=O)[O-]`, the Potency is 8.91 µM (active).
With `CC1CCN(C(=S)c2cccc([N+](=O)[O-])c2)CC1`, the Potency is 35.5 µM (active).
As for `COc1cccc(N2CCN(C(=O)CCCCCn3c(=O)[nH]c4ccccc4c3=O)CC2)c1`, the “activity, negative = inhibition” value was 3.2%.
As for `CC(=O)c1cccc(NC(=O)c2nc(-c3ccccc3)n(-c3cccc(C)c3)n2)c1`, the “activity, negative = inhibition” value was -29.5%.
In the case of `COc1ccc2sc(-c3ccc(N(C)C)cc3)c(C#CCO)c2c1`, the activity, negative = inhibition was 8.02% [at 0.501 µM].
On the same count and under the same terms, then `COc1ccccc1-c1ccnc2[nH]n(-c3ccccc3)c(=O)c12`, with -27.4%; and `COc1ccc(-c2nnc(SC(C)C(=O)NC3CC3)o2)cc1` (stereo not drawn), with 3.83% [at 12.7 µM].
With `COc1ccc(C(=O)CC(=O)c2ccc(C)cc2)c(O)c1`, the “activity, negative = inhibition” value is 28.4% [at 102 µM].
With `C=CCn1c(COc2cccc3cccnc23)nnc1SCC(=O)OC`, the “activity, negative = inhibition” value is -28.7%.
On the same count and under the same terms, as for `CCc1ccc(NC(=O)C2CCCN2S(=O)(=O)c2ccc3nc(-c4ccccc4)[nH]c3c2)cc1` (stereo not drawn), the figure is -30.7%; as for `CC(C)NC(=O)c1nn(-c2ccccc2F)nc1CO`, -10.9%; as for `Oc1ccccc1-c1nc(/C=C/c2ccc(F)cc2)no1`, -6.97%.
With `Cn1cccc1C(=O)NNC(=O)COc1ccc(Br)cc1`, the “activity, negative = inhibition” value is 4.95% [at 0.501 µM].
Same read-out and setting: as for `COc1ccc(Nc2nnc(C)c3ccccc23)cc1`, the figure is -4.39% [at 102 µM].
In the case of `CCCCN(C(=O)c1ccc(S(=O)(=O)N2CCOCC2)cc1)C1CCS(=O)(=O)C1` (stereo not drawn), the activity, negative = inhibition was 4.15% [at 0.501 µM].
`Cc1cccc(N(Cc2ccccc2)C(=O)c2cc(S(=O)(=O)N3CCOCC3)ccc2F)c1`: the “activity, negative = inhibition” value is -26.9% [at 102 µM].
Still for that read-out and setting: then `COCCNC(=O)C1CCN(S(=O)(=O)c2ccc3c(c2)OCCO3)CC1`, with 2.44% [at 0.501 µM].
With `Cc1ccc(-c2nn(CCC(=O)Nc3ccc(Cl)c(Cl)c3)c(=O)c3ccccc23)cc1`, the “activity, negative = inhibition” value was 5.97%.
Still for that read-out and setting: then `COc1cccc(NC(=O)N2CCN(C(=O)c3nsc4ccccc34)CC2)c1`, with 4.87%; and `COc1ccccc1NC(=O)COC(=O)c1ccccc1SCC(=O)N1CCCC1`, with -3.4%; and `O=C(Nc1ccc2c(c1)OCO2)c1cc(-c2cccc(Cl)c2)on1`, with -27.1%.
On the same count and under the same terms, as for `COc1cccc(CC(=O)Nc2nc(-c3ccc(OC)c(OC)c3)cs2)c1`, the figure is -6.69% [at 102 µM]; as for `CCCCn1c(N)c(N(CCOC)C(=O)CSCC(=O)Nc2cccc(C)c2)c(=O)[nH]c1=O`, 13.6%; as for `COc1ccccc1CNC(=O)Cn1nc(C)c2nn(-c3ccc(Cl)cc3)c(C)c2c1=O`, 10.4%.
With `COC(=O)c1cccc(Cn2nnc3sc4c(c3c2=O)CCC(C(C)(C)C)C4)c1` (stereo not drawn), the “activity, negative = inhibition” value is -31.9%.
The same measure, in the same setting: then `CCCCN(C(=O)c1ccc2ccccc2c1)c1c(N)n(CCCC)c(=O)[nH]c1=O`, with -3.76%; and `COc1ccc(CCNC(=O)CCc2ccccc2O)cc1OC`, with 7.03% [at 0.501 µM].
For `Cc1ccc(S(=O)(=O)N(CC(=O)NCc2ccco2)c2ccccc2C)cc1`, the activity, negative = inhibition is -17.8% [at 102 µM].
Consider `Cc1ccccc1OCCC(=O)OCC(=O)NCCc1ccc(S(N)(=O)=O)cc1`, for which the “activity, negative = inhibition” value is -2.83% [at 12.7 µM].
Consider `CCCCC(=O)Nc1ccc(C(=O)NCCCn2ccnc2)cc1`, for which the Potency was 12.6 µM (active).
For the compound `CN(C)/N=C/c1cn(-c2ccccc2)nc1-c1cccnc1`, the Potency is 56.2 µM (active).
Take `O=C(/C=C/c1ccc(Cl)c([N+](=O)[O-])c1)c1cccnc1`: the Potency was 39.8 µM (active).
